# NALP1 yeast inh = inhibitors of NALP1 inflammasome in yeast | S. cerevisiae NALP1/ASC/caspase-1 growth, X-gal OD620, 72 h | inhibition, % at 10 µM | 280,000 compounds, 0.61% hits; in the data active = inhibition mostly above about 24%, no sharp cut-off; inactive = mostly below about 32%
# tim10-1 inh = growth inhibitors of tim10-1 mutant yeast. S. cerevisiae tim10-1 ts strain growth, BacTiter-Glo, 24 h. inhibition, % at 20 µM. 330,000 compounds, 2.2% hits;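 active = inhibition of at least 40%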;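 note: mutant grown at 25 °C; 0% = DMSO wells with yeast and 100% = wells holding no yeast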
# TIM10 inh = TIM10 yeast growth inhibition; S. cerevisiae TIM10 strain growth, BacTiter-Glo luminescence, 24 h; 330,000 compounds, 1.4% hits; inhibition, % at 10 µM;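 active = inhibition of 40% or more at the single tested concentration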;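 note: wild-type TIM10 isogenic control strain grown at permissive 25 °C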
# NALP3 yeast inh = NALP3 inhibition in yeast; Yeast reconstituted NLRP3/ASC/caspase-1, beta-gal luminescence, 24 h; inhibition, % at 10 µM; AID 2825; 330,000 compounds, 0.39% hits;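 active = inhibition of 50% or more; inactive = inhibition below 50%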;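 note: plate controls were induced DMSO wells for no effect and uninduced yeast grown without galactose for full effect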
# PfHsp90 set2 = inhibits growth of yeast expressing Plasmodium falciparum Hsp90. S. cerevisiae expressing PfHsp90, BacTiter-Glo ATP, 48 h; yeast lacking PDR1 and PDR3 efflux regulators. inhibition, % at 9.4 µM. 310,000 compounds, 0.32% hits;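 active = every replicate shows inhibition above about 80%, whatever the replicate mean, limit read from the data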;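 note: 0% = DMSO neutral controls and 100% = 20 µM radicicol positive controls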
# tim23-1 inh = tim23-1 yeast growth inhibition; S. cerevisiae tim23-1 growth, BacTiter-Glo luminescence, 24 h; inhibition, % at 20 µM; 330,000 compounds, 1.3% hits;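 active = growth inhibition of the mutant yeast at or above 50%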;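 note: temperature-sensitive mutant grown at 25 °C; plate controls were DMSO-treated mutant yeast for no effect and medium wells lacking yeast for full effect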
# tim10-1 confirm = tim10-1 yeast growth inhibition, confirmed; 7,400 compounds, 56% hits; S. cerevisiae tim10-1 ts strain growth, BacTiter-Glo, 24 h; inhibition, % at 20 µM; shares compounds with tim10-1 inh;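 active = inhibition of yeast growth at or above a set limit in either of two repeat tests at 20 µM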;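 note: tim10-1 mutant grown at permissive 25 °C to find synthetic lethal compounds; 0% = DMSO yeast wells and 100% = medium wells without yeast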
# The depositor's hits bear a star; . = no result shown. The list is not random: actives were taken first. Their share in the collection is about 4.2%.
SMILES,NALP1 yeast inh,tim10-1 inh,TIM10 inh,NALP3 yeast inh,PfHsp90 set2,tim23-1 inh,tim10-1 confirm
Cc1[nH]nc(N)c1N=Nc1ccc(Br)cc1,1.2,14.2,29.5,19.4,.,-263.8,.
O=C(c1ccc2nc(N3CCOCC3)sc2c1)N1CCC(Cc2ccccc2)CC1,-0.6,53.8*,39.1,41.3,-11.3,48.5,43.4*
CCCC(=O)Nc1sc2c(c1C(=O)Nc1ccccn1)CCCC2,15.1,44.8*,24.5,25.7,8.1,24.9,22.8
C=CCN1C(=O)/C(=C2\SC(N3CCOCC3)=NC2=O)c2cc(Br)ccc21,.,51.5*,29.4,22.7,1.6,40.5,8.0
O=C(CO/N=C/c1cccc([N+](=O)[O-])c1)Nc1ccc2ccccc2c1,38.8,44.9*,9.1,23.1,30.7,16.0,23.9
CCC(C)c1ccccc1N1CC(C(=O)Nc2cccc(S(=O)(=O)N3CCOCC3)c2)CC1=O (stereo not given),13.7,-4.5,18.6,5.3,-18.8,6.2,.
COc1cccc(CN(C(=O)COc2ccc(C)cc2)C2CCS(=O)(=O)C2)c1 (stereo not given),6.8,25.5,2.8,0.8,0.5,21.8,.
O=C(COc1ccc(Cl)cc1)N(Cc1ccc(F)cc1)C1CCS(=O)(=O)C1 (stereo not given),16.1,12.2,5.8,12.9,3.8,-3.9,.
Cc1cc(/C=C2\NC(=O)N(Cc3ccc(Cl)cc3)C2=O)c(C)n1C,20.9,.,.,.,15.7,.,.
COc1ccc(/C(O)=C2/C(=O)C(=O)N(c3ccccn3)C2c2cccc(Cl)c2)cc1 (stereo not given),-7.7,18.7,-1.7,6.9,6.6,25.6,.
Cc1cccc2sc(NC(=O)C3c4ccccc4Oc4ccccc43)nc12,6.8,41.1*,33.0,-1.4,.,35.7,32.5*
O=C(N/N=C/c1ccc(O)cc1O)c1ccncc1,-9.4,-8.8,13.8,-8.1,5.0,1.1,.
O=C(c1ccc(N2C(=O)c3ccccc3C2=O)cc1)N1CCCCC1,5.3,-3.3,13.2,6.6,-1.8,15.7,.
Cc1ccc(NC(=O)CSCc2cc(=O)n3ccsc3n2)c(C)c1,13.6,13.5,11.3,8.7,-10.4,-3.5,.
COc1ccccc1OCCNC(=O)Nc1ccc(Br)cc1,11.5,40.3*,-7.2,14.5,-25.7,27.2,31.1*
O=C(Nc1ccccc1N1CCN(C(=O)c2ccccc2)CC1)c1ccccc1Cl,.,8.2,1.8,-9.7,19.0,8.2,.
O=C(Oc1ccc2ccc(=O)oc2c1)c1ccco1,-1.7,45.8*,29.7,14.3,19.1,31.5,20.4
Clc1ccccc1CN(Cc1ccccc1)c1ncnc2nc[nH]c12,.,41.4*,18.1,-19.9,-14.8,5.8,4.2
COc1cccc(/C=C/C(=O)c2ccc(NC3=NCCCS3)cc2)c1,-10.8,42.7*,38.2,0.1,4.8,39.3,36.8*
COc1cccc(-c2csc(NC3OC(=O)c4c3ccc(OC)c4OC)n2)c1 (stereo not given),6.1,-3.8,10.8,3.7,.,-5.7,.
CNC(=S)N/N=C(\C)c1ccccc1,10.7,22.0,17.8,5.9,-6.8,16.2,.
O=C(CCc1nnc2n(Cc3ccccc3Cl)c(=O)c3ccccc3n12)NCCCN1CCOCC1,6.6,2.9,0.2,4.1,-11.4,4.3,.
COc1cc(C2Nc3cccc4cccc(c34)N2)cc(OC)c1O,-19.1,21.3,28.7,39.8,14.5,25.6,.
CC(C)(C)c1ccc(C(=O)NCCC(=O)NC2=NCCS2)cc1,.,-10.4,-5.0,12.1,32.7,0.4,.
O=[N+]([O-])c1cccc(-c2nn(-c3ccccc3)cc2CO)c1,8.9,40.3*,-0.4,15.7,-10.3,41.7,41.2*
SMILES,NALP1 yeast inh,tim10-1 inh,TIM10 inh,NALP3 yeast inh,PfHsp90 set2,tim23-1 inh,tim10-1 confirm
CCOc1ccc(Nc2ncnc3c2cnn3Cc2ccccc2)cc1,18.3,41.0*,24.9,8.9,29.0,38.5,36.9*
CC(=O)Nc1ccc(-c2cn3ccsc3n2)cc1,-3.4,-14.4,4.0,11.1,-17.5,6.7,.
COc1ccc(Nc2ncnc3c2cnn3Cc2ccccc2)cc1,-17.0,46.3*,28.9,10.7,13.1,38.3,34.0*
O=C(CN1CCN(S(=O)(=O)c2ccc(Cl)cc2)CC1)Nc1ccc2c(c1)CCC2,37.7,50.1*,22.4,7.6,-6.6,44.2,39.9*
CC(C)(C)c1ccc(/C=C/C(=O)c2ccc(NC3=NCCCS3)cc2)cc1,46.8,43.0*,26.1,8.0,12.8,35.0,35.4*
O=C(COc1ccc(Cl)cc1Cl)NNC(=O)c1cccnc1,2.5,8.2,-11.3,11.0,-3.9,9.9,.
Nc1nonc1-n1nnc(C(=O)N/N=C/c2cc(Cl)ccc2O)c1CN1CCCCCC1,.,34.9,27.0,8.9,-7.2,35.5,.
Cc1ccc(S(=O)(=O)N2CCCCC2)cc1NS(=O)(=O)c1ccccc1F,.,11.0,3.9,11.7,1.7,16.3,.
COc1ccc(-n2ncc3c(N4CCN(Cc5ccccc5)CC4)ncnc32)cc1,1.0,45.5*,30.1,10.0,29.2,25.8,25.5
COc1ccc(/C=C(\NC(=O)c2ccccc2)C(=O)N2CCC(C)CC2)cc1,.,25.8,20.2,4.4,-15.5,35.1,.
CCC(=O)N1c2ccc(S(=O)(=O)CCC(=O)N3CCn4c3nc3ccccc34)cc2CC1C (stereo not given),13.6,44.7*,16.7,-14.5,15.7,6.2,29.2
O=Cc1cc(N=Nc2cccc(C(=O)O)c2)ccc1O,5.8,1.3,16.4,38.3,15.9,5.5,.
Cc1cccc(N2CCN(C(=O)c3ccc4nc(N5CCCCC5)sc4c3)CC2)c1C,.,3.3,15.2,7.3,-16.9,32.0,.
CCOC(=O)C1=C(C)NC(=O)C1CC(=O)O (stereo not given),21.6,-12.5,-16.1,2.7,16.9,-0.2,.
COc1ccccc1C(=O)NC1CCN(C(=O)Nc2ccc(F)cc2)CC1,9.4,-10.3,-7.9,21.8,-4.7,16.4,.
O=C1C(Cc2ccccc2)Nc2ncnc(N3CCc4ccccc4C3)c2N1Cc1ccc(Br)cc1 (stereo not given),.,41.3*,22.8,13.0,.,40.1,23.4
CCCNC(=O)c1ccc(Cl)cc1Cl,3.6,97.3*,2.6,4.4,3.6,5.1,-2.1
CSc1nc(-c2ccc(C)cc2)nc(N)c1C#N,4.0,-5.5,9.6,-8.6,-13.6,9.2,.
CCc1noc(C)c1C(=O)Nc1ccc(Cl)c(S(=O)(=O)N2CCCCC2)c1,.,15.4,15.9,24.1,6.6,21.9,.
